Reference: PubChem BioAssay (NCATS)
Active and inactive are the calls of the source. Calls come from the whole dose curve.

experiment: Cell Proliferation Assay Versus the ED40515 IL2 Dependent ATL cell lines (AID 1053195); settings: ED40515 IL2-dependent ATL cells
Source text: Adult T-cell leukemia (ATL) develops in individuals infected with human T-cell lymphotropic virus-1 (HTLV-1). Clinically, ATL is subclassified into four subtypes: smoldering, chronic, lymphomatous, and acute. Two autocrine loops (IL-2/IL-2Ralpha and IL-15/IL-15Ralpha) and one paracrine stimulation loop that involves IL-9 expression by ATL cells and IL-9Ralpha expression on monocytes are required to maintain viability and proliferation in the smoldering and chronic forms of the disease. These assays examined the differential response profiles for the MIPE library of approved and investigational drugs versus an IL2 dependent and independent matched ATL cell line, with the current submission examining the differential response profiles for drugs on an IL2 dependent matched ATL cell line.
Plate log growing ED40515 +IL2 cells: 1000cells/ well in 5uL phenol red free RPMI +5% FBS +1x p/s, Glutamine using 1536 well white griener tissue culture plates and multidrop cassette acoustic dispensing Columns 1 and 3 DMSO Columns 2 and 4, 9.2 uM Bortezomib Incubate 48 hours for celltiter glo 37C with 5%CO2 and 95% humidity with low evaporation lids Dispense 3 uL per well of cell titer glo with multidrop Incubate for 15 minutes at RT Read on VL/2 using Luminesence Wheel (Filter A)

Row | Structure (SMILES) | Potency
1 | C[C@@H]1[C@@H](CC(C[C@H]2O[C@@H]3O[C@]4(C)CC[C@@H]5[C@H](C)CC[C@@H]([C@H]2C)[C@@]35OO4)C[S+](=O)([O-])c2ccc(COC(=O)N(C)C)cc2)O[C@@H]2O[C@]3(C)CC[C@H]4[C@H](C)CC[C@@H]1[C@@]24OO3 (stereo not given in full) | 0.0166 µM (active)
2 | O=c1c(O)c(-c2ccc(O)c(O)c2)oc2cc(O)cc(O)c12 | 16.6 µM (active)
3 | O=C(O)C(=O)c1cn(Cc2ccccc2)c2ccc(-c3ccc(OC(F)(F)F)cc3)cc12 | 20.9 µM (active)
4 | C[C@]12CCC(=O)C(O)=C1CC[C@@H]1[C@@H]2CC[C@]2(C)C(=O)CC[C@@H]12 | 0.059 µM (active)
5 | CC1=C2C[C@@H]3[C@@H](CC=C4C[C@@H](O)CC[C@@]43C)[C@@H]2CC[C@]12O[C@H]1C[C@H](C)CN[C@H]1[C@H]2C | 16.6 µM (active)
6 | CNC(=O)c1ccc(N2C(=S)N(c3ccc(C#N)c(C(F)(F)F)c3)C(=O)C23CCC3)cc1F | 20.9 µM (active)
7 | CNC(=O)N1N=C(c2ccc(N)cc2)c2cc3c(cc2CC1C)OCO3 (stereo not given) | 14.8 µM (active)
8 | CC(O)(CS(=O)(=O)c1ccc(F)cc1)C(=O)Nc1ccc(C#N)c(C(F)(F)F)c1 (stereo not given) | 14.8 µM (active)
9 | CCCCC/C=C\C/C=C\C/C=C\C/C=C\CCCC(=O)NC1CC1 | 16.6 µM (active)
10 | CN(C)CCN(C)CCc1ccc(Cl)c(Cl)c1 | 16.6 µM (active)
11 | Cc1cc(SCc2sc(-c3ccc(C(F)(F)F)c(F)c3)nc2C)ccc1OCC(=O)O | 18.7 µM (active)
12 | Cn1cc(C2=C(c3cn(C4CCN(Cc5ccccn5)CC4)c4ccccc34)C(=O)NC2=O)c2ccccc21 | 14.8 µM (active)
13 | C[C@@H]1[C@@H](C(=O)C[C@H]2O[C@@H]3O[C@]4(C)CC[C@@H]5[C@H](C)CC[C@@H]([C@H]2C)[C@@]35OO4)O[C@@H]2O[C@]3(C)CC[C@H]4[C@H](C)CC[C@@H]1[C@@]24OO3 | 0.0066 µM (active)
14 | CC(C)n1c(C=C[C@H](O)C[C@H](O)CC(=O)O)c(-c2ccc(F)cc2)c2ccccc21 | 0.209 µM (active)
15 | COC1(CS(=O)c2ccccc2)CCN(CCc2c[nH]c3ccc(F)cc23)CC1 (stereo not given) | 23.5 µM (active)
